High-throughput results (PubChem)
Compounds with a hit are over-represented: about 6.9% of the library has one in this group of screens.
KB-V1 MDR tox: KB-V1 MDR subline cytotoxicity. AID 1347076. KB-V1 MDR cells viability, CellTiter-Glo, 72 h. 400,000 compounds, 3.4% hits. Potency, µM (top dose mostly 46.1 µM), usual class: cytotoxic; further: potency means the concentration at half of the fitted maximal effect; on the % scale 0 is the no-effect control and ±100 the full control effect; nearly all actives have a fitted effect of over 60% in size
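KB-V1 MDR subline cells in DMEM (phenol-red free, 10% FBS) exposed to compounds in qHTS concentration series for 72 h at 37 degrees C. Viability read by CellTiter-Glo luminescence; concentration-effect curves fitted after normalization and correction.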
Giardia killer: kills Giardia lamblia. activity change, % at 7.66 µM, hits read low. AID 540267. Giardia lamblia trophozoite viability. 340,000 compounds, 0.15% hits; in the data active means activity change below about -80%; inconclusive means between about -30% and that limit;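 further: parasites exposed to compound for two days anaerobically before the ATP read; on the % scale 0 is the no-effect control and ±100 the full control effect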
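Compounds were tested on trophozoites seeded at 100 cells/well and held 48 hrs at 37 deg C anaerobically. An ATP-based luminescent kit measured the remaining live cells.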
SW480 rereplic: DNA re-replication induction in SW480 cells; Potency, µM (highest dose often 46.1 µM), without a hit: top-dose re-replication activation, most hits filed as activators; AID 624297; SW480 DNA re-replication, Hoechst DNA content imaging, 48 h; 340,000 compounds, 1.8% hits; further: potency means the concentration at half of the fitted maximal effect; % of control where 0% means no effect; nearly all actives have a fitted effect of over 55% in size
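Treated cells incubate 48 hr (37 C, 5% CO2), are stained 40 min with Hoechst, and nuclear fluorescence is enumerated; a rise in nuclei with high DNA signal marks re-replication.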
S-ASM inh: inhibitors of human secretory acid sphingomyelinase. placental ASM, HMU-PC fluorogenic substrate, 60 min. Potency, µM (titrated, usually from 57.5 µM), inactives show at the top dose activity change, negative = inhibition, most hits filed as inhibitors. 340,000 compounds, 0.006% hits. AID 504937; further: potency means the concentration at half of the fitted maximal effect
Target sequence (P17405 47-631 limits assumed): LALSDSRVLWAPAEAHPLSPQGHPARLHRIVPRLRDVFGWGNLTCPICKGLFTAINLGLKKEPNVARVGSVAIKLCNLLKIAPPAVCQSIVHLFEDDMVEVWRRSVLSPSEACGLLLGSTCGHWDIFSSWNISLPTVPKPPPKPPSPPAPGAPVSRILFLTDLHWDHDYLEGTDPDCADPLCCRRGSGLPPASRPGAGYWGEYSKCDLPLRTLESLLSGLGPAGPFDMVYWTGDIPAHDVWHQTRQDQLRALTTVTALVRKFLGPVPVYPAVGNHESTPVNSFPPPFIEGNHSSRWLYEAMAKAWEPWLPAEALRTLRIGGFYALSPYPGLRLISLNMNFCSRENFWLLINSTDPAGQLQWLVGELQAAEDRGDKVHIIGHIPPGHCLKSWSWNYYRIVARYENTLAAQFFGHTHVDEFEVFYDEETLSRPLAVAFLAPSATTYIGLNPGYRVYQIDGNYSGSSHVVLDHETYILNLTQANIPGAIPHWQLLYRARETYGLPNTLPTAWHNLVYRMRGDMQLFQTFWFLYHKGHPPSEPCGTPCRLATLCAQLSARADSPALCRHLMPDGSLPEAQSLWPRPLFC
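qHTS format. ASM enzyme prepared from human placenta hydrolyses the fluorogenic substrate HMU-PC0 (9 uM final) over 60 min at 37 °C after a 10 min compound preincubation.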
MCF10A rereplic: DNA re-replication induction in MCF 10a cells | MCF 10A DNA re-replication, Hoechst nuclear intensity, 48 h | Potency, µM (titrated, usually from 46.1 µM), for the others: at the highest dose activity, positive = re-replication, actives largely listed as activators | 350,000 compounds, 2.9% hits | AID 624296; further: potency means the concentration at half of the fitted maximal effect; % of control where 0% means no effect; nearly all actives have a fitted effect of over 50% in size
KB-3-1 tox: kills parental KB-3-1 adenocarcinoma cells | KB-3-1 viability, CellTiter-Glo ATP luminescence, 72 h | Potency, µM (series often up to 46.1 µM), usual class: cytotoxic | 400,000 compounds, 1.4% hits | AID 1347075; further: potency means the concentration at half of the fitted maximal effect; on the % scale 0 is the no-effect control and ±100 the full control effect; nearly all actives have a fitted effect of over 60% in size
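KB-3-1 cells, DMEM (no phenol red) + 10% FBS; compound by pin transfer, 72 h, 37 °C. Readout: CellTiter-Glo luminescence after 10 min. Data normalized, curve-fitted.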
* marks the source's active call; other numbers are inactive results; ! = a repeat was not active. Unless noted, the call rests on the fitted dose curve; in most records, active means well fitted curve in the direction sought with a large enough effect; inconclusive means small, poorly fitted or top-dose-only effect, or another doubt; inactive means no such curve, though single readings can be large; an effect the other way counts as inactive or inconclusive.

For O=C(c1cccs1)n1nc(-c2ccccc2)nc1NCc1ccc(F)cc1 the results were KB-V1 MDR tox 13µM*, Giardia killer -2, SW480 rereplic 1%, S-ASM inh -9%, MCF10A rereplic 72% and KB-3-1 tox inconclusive.
`COC(=O)c1cn(C(=O)c2ccc(OC)c(OC)c2)c2ccccc12` gave KB-V1 MDR tox inactive, Giardia killer -13, SW480 rereplic 0%, S-ASM inh -4%, MCF10A rereplic -5% and KB-3-1 tox inactive.
`CN(Cc1cn(C)c2ccccc12)C(=S)Nc1cc(F)cc(F)c1` gave KB-V1 MDR tox 18µM*, Giardia killer 4, SW480 rereplic -57%, S-ASM inh 3%, MCF10A rereplic -65% and KB-3-1 tox inconclusive.
`COc1ccccc1CNC(=O)CCc1ccccc1` gave KB-V1 MDR tox inactive, Giardia killer 20, SW480 rereplic 12%, S-ASM inh 8%, MCF10A rereplic -7% and KB-3-1 tox inactive.
For CCOc1ccc2nc(NC(=O)c3cnccn3)sc2c1 the results were KB-V1 MDR tox inactive, Giardia killer inconclusive, SW480 rereplic 1%, S-ASM inh 2%, MCF10A rereplic -5% and KB-3-1 tox inactive.
Screening Cc1cc(N2CCN(C(=O)Nc3ccc(F)cc3F)CC2)c2ccccc2n1 returned KB-V1 MDR tox inactive, Giardia killer -5, SW480 rereplic -5%, S-ASM inh -3%, MCF10A rereplic 9% and KB-3-1 tox inactive.
C=CCOc1c(Br)cc(CNc2ccc(NC(=O)C(C)C)c(OC)c2)cc1OC was read as KB-V1 MDR tox 4.1µM*, Giardia killer -1, SW480 rereplic 18µM*, S-ASM inh -8%, MCF10A rereplic 5.8µM* and KB-3-1 tox inconclusive.
For Cc1ccc(NS(=O)(=O)c2ccc3c(c2)CCC(=O)N3)cc1F the results were KB-V1 MDR tox inconclusive and KB-3-1 tox inactive.
`COC(=O)C1=CN(Cc2ccc(F)cc2)C=C(C(=O)OC)C1c1cc(OC)c(OC)c(OC)c1` gave KB-V1 MDR tox inactive, Giardia killer -18, SW480 rereplic 23%, S-ASM inh inactive, MCF10A rereplic 2% and KB-3-1 tox inactive.
For CC(=O)Nc1ccc2nc(NC(=O)c3ccc([N+](=O)[O-])o3)sc2c1 the results were KB-V1 MDR tox 16µM*, Giardia killer 2, SW480 rereplic 3.3µM*, S-ASM inh -3%, MCF10A rereplic 0.65µM* and KB-3-1 tox 9.2µM*.
Screening CNC(=O)c1sc(N2N=C3/C(=C/c4ccccc4)CCCC3C2c2ccccc2)nc1C (centres undefined) returned KB-V1 MDR tox inactive, Giardia killer 13, SW480 rereplic 7.1µM*, S-ASM inh 63%, MCF10A rereplic inconclusive and KB-3-1 tox inconclusive.
For O=C(COC(=O)c1ccc2ncsc2c1)NC(=O)C1CCCCC1 the results were KB-V1 MDR tox inactive, Giardia killer -5 and KB-3-1 tox inactive.
`CSc1ncc2[nH]c(C(O)c3ccccc3)nc2n1` (centres undefined) gave KB-V1 MDR tox 8.2µM*, Giardia killer 5, SW480 rereplic 0%, S-ASM inh 3%, MCF10A rereplic 2% and KB-3-1 tox 3.3µM*.
`CCOc1cccc(C2C(C(=O)c3ccc(C)o3)=C(O)C(=O)N2c2nnc(C)s2)c1` (centres undefined) gave KB-V1 MDR tox inactive, Giardia killer -9, SW480 rereplic -1%, S-ASM inh 0%, MCF10A rereplic 14% and KB-3-1 tox inactive.
For Cc1cc(=O)[nH]c2ccc(O)cc12 the results were KB-V1 MDR tox inactive and KB-3-1 tox inactive.
Screening O=C(c1ccc2nc[nH]c2c1)N1CCc2ccccc2C1 returned KB-V1 MDR tox inactive, Giardia killer -12, SW480 rereplic -1%, S-ASM inh 8%, MCF10A rereplic 3% and KB-3-1 tox inactive.
For CC(=O)c1sc(Nc2nc3ccc(F)cc3s2)nc1C the results were KB-V1 MDR tox inactive, Giardia killer -7, SW480 rereplic 9.2µM*, S-ASM inh 104%, MCF10A rereplic inconclusive and KB-3-1 tox inactive.
